Measured values published in PubChem BioAssay AID1220 (Sanford-Burnham Center for Chemical Genomics, 2008).
Hit rate of the full screen: of about 190,000 compounds, about 1,300 (0.68%) were called active. Rule as the data show it: active = inhibition above about 50%; inactive = the rest. This excerpt belongs to a sample that is enriched for actives.

Each molecule was assayed against Mannose-6-phosphate isomerase (Homo sapiens) (UniProt P34949) (assay: MPI inhibition at elevated mannose 6-phosphate – biochemical, fluorescence intensity, high mannose 6-phosphate, primary screen (AID 1220)). Conditions: recombinant PMI enzyme, coupled fluorescence intensity; at 20 µM; active compounds read high.
Sequence of Mannose-6-phosphate isomerase (Homo sapiens) (P34949 whole entry, looked up): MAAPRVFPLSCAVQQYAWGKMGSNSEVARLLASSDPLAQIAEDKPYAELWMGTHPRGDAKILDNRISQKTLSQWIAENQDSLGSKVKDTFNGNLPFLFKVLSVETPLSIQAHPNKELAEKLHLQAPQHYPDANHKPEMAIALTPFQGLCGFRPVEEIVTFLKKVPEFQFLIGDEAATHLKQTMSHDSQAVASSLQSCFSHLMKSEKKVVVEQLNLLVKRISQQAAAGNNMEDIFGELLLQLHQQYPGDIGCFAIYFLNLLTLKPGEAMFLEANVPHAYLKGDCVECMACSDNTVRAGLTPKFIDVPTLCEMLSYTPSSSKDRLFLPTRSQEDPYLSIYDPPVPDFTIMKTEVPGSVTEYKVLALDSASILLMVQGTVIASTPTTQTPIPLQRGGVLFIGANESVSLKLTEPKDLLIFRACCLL

inhibition, inactive:
CC(C)c1ccc(C2=C(O)c3ccccc3C(=O)C2=O)cc1 22.2%
Fc1ccc(NC(=S)N2CCn3cccc3C2c2cccnc2)cc1 (stereo unspecified) 1%
O=C(CSc1ncccc1C(=O)O)c1ccccc1 -60.9%
CN1CCN(C(=O)c2ccccc2NC(=O)C(C)(C)C)CC1 10.4%
Cc1c(NC(=O)CN2CCN(c3ccc(F)cc3)CC2)c(=O)n(-c2ccccc2)n1C 5.8%
CCc1cc(C(=O)N2CCCC(CCC(=O)NCc3cccc(OC)c3)C2)no1 (stereo unspecified) -5.8%
Cc1c(NC(=O)OCCSc2nc(N(C)C)nc(N(C)C)n2)sc(=S)n1C 5.4%
O=C(CSc1nnc(-c2ccc(Cl)s2)o1)N1CCOCC1 30.1%
Oc1ccc2ccccc2c1CN1CCN(c2ccccc2)CC1 -35.5%
COc1cc(C2C(C#N)=C(N)Oc3cc(C)n(CCN4CCOCC4)c(=O)c32)cc(OC)c1OC (stereo unspecified) -11.7%
O=C1CN(C(=O)c2cccs2)c2ccccc2N1 3.1%
CC1(O)C(=O)c2ccccc2N(c2ccccc2)C1=O (stereo unspecified) -4.8%
CCCC(=O)c1cc(F)c(N2CCN(S(=O)(=O)c3ccccc3)CC2)cc1C 14.8%
COc1ccc(CCn2c(=O)[nH]c3cc(C(=O)NCCc4ccccc4)ccc3c2=O)cc1OC -2.6%
COc1cc(=O)n(C)c2cc(N(C)C)ccc12 6.9%
NC(=O)NNC1=Nc2cccc3cccc1c23 8.5%
CCCCn1c(NC(=O)c2ccccc2)nc2ccccc21 -3.6%
Cc1cc(C(=O)N/N=C/c2ccc3c(c2)OCO3)c(C)n1-c1ccc(F)cc1 -30.4%
COc1ccc2cc3[n+](cc2c1OC)CCc1cc2c(cc1-3)OCO2 33.7%
Cc1ccc(NC2=C/C(=N/S(=O)(=O)c3cccs3)c3ccccc3C2=O)cc1 47.9%
CCn1ncc([C@@H]2C[C@H]3CN(Cc4ccccc4C)C(=O)[C@]34CCCN24)c1C 25.8%
COCCCNC(=O)Cc1ccccc1OC -3.4%

inhibition, active:
Cc1cccc(N=Cc2cc3c(cc2[N+](=O)[O-])OCO3)c1 62.2%
CCOC(=O)C(NC(=O)Nc1ccc(O)cc1)(c1ccccc1)C(F)(F)F (stereo unspecified) 50.4%
Cc1ccc2cccc(N)c2n1 56.5%
NC(Cc1c[nH]c2ccccc12)C(=O)NCc1ccco1 (stereo unspecified) 55.4%
